In PubChem BioAssay AID588456 (National Center for Advancing Translational Sciences (NCATS), 2011):
The whole screen tested about 390,000 compounds, of which about 55 (0.01%) were called active. Only a sample is shown. Values without a mark were called inactive. Calls follow the shape of the dose curve; as a rule, active = well fitted inhibition curve with a large enough effect; inconclusive = small, poorly fitted or top-dose-only effect; inactive = no such curve, though single readings can be large or run the other way.

molecular target: Thioredoxin reductase 1, cytoplasmic (Rattus norvegicus) (UniProt O89049); assay: qHTS Assay for Substrates of Mammalian Selenoprotein Thioredoxin Reductase 1 (TrxR1): qHTS; details: purified TrxR1 substrate turnover, NADPH consumption readout; series mostly up to 114 µM; also: nearly all actives have a fitted effect of over 50% in size
Sequence (O89049 whole entry, looked up): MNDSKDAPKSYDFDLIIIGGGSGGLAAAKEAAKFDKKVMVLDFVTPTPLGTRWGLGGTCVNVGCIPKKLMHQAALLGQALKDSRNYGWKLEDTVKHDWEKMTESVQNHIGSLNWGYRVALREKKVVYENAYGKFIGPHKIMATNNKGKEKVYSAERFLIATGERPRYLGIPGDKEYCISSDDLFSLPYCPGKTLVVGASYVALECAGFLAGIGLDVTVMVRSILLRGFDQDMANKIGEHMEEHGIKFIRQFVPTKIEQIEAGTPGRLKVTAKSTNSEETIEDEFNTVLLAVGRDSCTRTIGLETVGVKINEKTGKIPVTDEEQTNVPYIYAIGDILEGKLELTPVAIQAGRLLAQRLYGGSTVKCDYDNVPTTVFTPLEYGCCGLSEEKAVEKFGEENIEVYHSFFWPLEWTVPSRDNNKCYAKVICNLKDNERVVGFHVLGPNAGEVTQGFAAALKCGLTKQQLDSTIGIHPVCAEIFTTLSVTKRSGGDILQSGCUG
Source text: The selenoprotein thioredoxin reductase (TrxR; EC 1.8.1.9) is a FAD containing homodimeric pyridine nucleotide-disulfide oxidoreductase with many cellular roles. Together with NADPH and its prime substrate thioredoxin (Trx), the enzyme forms the core of the Trx system. The mammalian Trx system exerts a wide spectrum of functions including redox regulation, antioxidant defense, regulation of transcription factors as well as support of cell growth and replication. Many of these functions involve the reduction of Trx, which may subsequently reduce a number of different substrates including ribonucleotide reductase, peroxiredoxins or NFkB. Mammalian TrxR itself also has a broad substrate specificity, reducing both protein and non-protein substrates, including low molecular weight compounds such as dehydroascorbate, lipoic acid, ubiquinone, and juglone. In addition, several drugs in clinical use for anticancer treatment are indeed known to target TrxR1.
This BioAssay is a validation of an NADPH fluorescence-based, dual-purpose qHTS rTrxR1 assay designed to find potential inhibitors and substrates of rTrxR1. For this particular BioAssay, actives are potential substrate. See related BioAssay for inhibition data deposition.
NIH Molecular Libraries Probe Production Network [MLPCN]
NIH Chemical Genomics Center [NCGC]
Assay Provider: Elias Arner, Karolinska Institute
Assay protocol: 2 uL of reagents (buffer in column 4 as negative control and 90 nM rTrxR1 in columns 1-3 and 5-48) were dispensed into Greiner black solid-bottom 1,536-well assay plates, followed by 1 uL of NADPH (400 uM final concentration) to each well. The plates were centrifuged at 1000 rpm for 15 seconds and subsequently incubated for 5 min at room temperature (~22 deg C) to allow for rTrxR1 reduction. Compounds (23 nL) were then transferred via Kalypsys pin tool equipped with 1536-pin array (10 nL slotted pins, V&P Scientific, San Diego, CA). In addition, a duplicate 2-fold serial dilution of the control compounds auranofin, a known gold-based TrxR1 inhibitor, and juglone (5-hydroxy-1,4-naphthoquinone), a natural TrxR1 substrate, were pin-transferred to columns 2 and 3, respectively. After incubation for 15 min at room temperature (~22 deg C), 1 uL of selenite (400 uM final concentration) were dispensed to each well. The plate was immediately transferred to a ViewLux high-throughput CCD imager (PerkinElmer), wherein kinetic measurements of NADPH fluorescence (Ex 340 nm, Em 450 nm) were acquired (8 minute kinetic read, see Table 1). Read 1 was utilized to assess the capacity of a compound to serve as an rTrxR1 substrate, i.e. a decrease in NADPH fluorescence compared to the no-compound background is an indication of a substrate behavior for that particular compound. For inhibitory activity of a compound, delta values, computed as the difference in fluorescence intensity between the first and last reads of an 8-minute time kinetic window, were used. All reagents were diluted in an assay buffer consisting of 50 mM Tris-HCl, pH 7.5, 2 mM EDTA, and 0.01% Tween-20.
Throughout the screen, reagent bottle and all liquid lines were made light-tight to minimize reagent degradation. All screening operations were performed on a fully integrated robotic system (Kalypsys, San Diego, CA) containing one RX-130 and two RX-90 anthropomorphic robotic arms (Staubli, Duncan, SC). Library plates were screened starting from the lowest and proceeding to the highest concentration, and a 'double-pinning' step of the highest concentration was required to access higher concentrations of compounds. Vehicle-only plates, with DMSO being pin-transferred to the columns 5-48, were inserted uniformly at the beginning and the end of each library in order to monitor and record any shifts in the background, which can be affected by reagent dispensers or loss in enzyme activity over time. […]
% is scaled to controls: 0 for no effect and ±100 for the full control effect.

Row | Structure (SMILES) | activity change, negative = substrate turnover
1 | Nc1ccc(/C=C/c2ccnc3ccccc23)c([N+](=O)[O-])c1 | 7.22% [at 0.0914 µM]
2 | O=C(CCCn1c(=O)c2cccn2c2cccnc21)NCc1ccc(F)cc1 | inactive
3 | Cc1ccc(S(=O)(=O)N2CCN(c3nc(-n4cnc5ccccc54)nc4ccccc34)CC2)cc1 | inactive
4 | CSc1n[nH]c(-c2ccco2)n1 | inactive
5 | CN(C)c1ccc(/C=C2\C=Cc3ccccc32)cc1Br | inactive
6 | O=C(Nc1ccc2nc(SCCOc3ccccc3)sc2c1)c1ccco1 | inactive
7 | Cn1nnnc1SCCCNCc1cccc(OCc2ccc(Cl)cc2)c1 | inactive
8 | COc1ccc(/C=C/c2ccccn2)cc1OC | inactive
9 | Cc1csc(NCC(=O)c2c[nH]c3ccccc23)n1 | inactive
10 | Nc1nc(N)c(N=O)c(N)n1 | inactive
11 | OC(CBr)C[n+]1cccc2cc(Br)ccc21 (stereo unspecified) | inactive
12 | O=C(c1cnn2c1NC(=C1CC1)C=C2C(F)F)N1CCc2ccccc2C1 | inactive
13 | Cc1cccc(CN2Cc3cccc4c3[C@H](C=CC4)CC2=S)c1 | inactive
14 | Cc1cc[n+](C2CCCCC2)cc1 | inactive
15 | COc1cccc(Nc2nc3ccccc3c3nncn23)c1 | inactive
16 | CC(NC(=O)c1cc(Sc2ccc(F)cc2F)nc2ccccc12)c1ccccc1 (stereo unspecified) | inactive
17 | Cc1ccc2cccc(NC(=O)c3ccc(OC(C)C)cc3)c2n1 | inactive
18 | CCc1ccc(Sc2cc(C(=O)NCCCOC(C)C)c3ccccc3n2)cc1 | inactive
19 | Nc1ncnc2c1c(I)cn2[C@@H]1C[C@H](N)[C@@H](O)[C@H]1O | inactive
20 | Cc1ccc(NC(=O)c2cc3cc(C)ccc3n2C)cc1 | inactive
21 | O=C1COc2ccc(-c3csc(-c4ccc(Cl)cc4)n3)cc2N1 | inactive
22 | CC(C)(C)c1ccc(C(=O)C[n+]2cccc3cc(Cl)ccc32)cc1 | inactive

Row | Structure (SMILES) | activity change, negative = substrate turnover
23 | OC(Cc1ccc2ccccc2n1)c1ccc(Cl)c(Cl)c1 (stereo unspecified) | inactive
24 | CO[C@H]1O[C@@H]2O[C@@]3(C)CC[C@@H]4[C@@H](C)CC[C@@H]([C@H]1C)[C@@]24OO3 | inactive
25 | CCOC(=O)c1cc(-c2ccccc2)n(-c2cccc(C(=O)Nc3cc(OC)cc(OC)c3)c2)c1C | inactive
26 | CCOC(=O)c1c(C)[nH]c(CCC(=O)Nc2ccc(OC)c(OC)c2)c1C | inactive
27 | CCc1ccccc1NC(=O)Cn1c(=O)n(-c2cccc(C)c2)c(=O)c2c1c1cc(OC)ccc1n2C | inactive
28 | CN(CCC#N)c1ccc(C=O)cc1 | inactive
29 | COc1ccccc1N1CCN(C2C(=O)c3ccccc3N2C(C)=O)CC1 (stereo unspecified) | inactive
30 | CCOc1ccc(NC(=O)C(CC(C)C)N2Cc3ccccc3C2=O)cc1 (stereo unspecified) | inactive
31 | CN(C)CCCn1c(-c2ccc(Cl)cc2)csc1=Nc1ccccc1 | inactive
32 | CC1(C)CCc2cc(S(=O)(=O)N3CCN(c4nc(-c5cccs5)nc5ccccc45)CC3)ccc2O1 | inactive
33 | C=C1C=C(C)n2ncc(C(=O)Nc3ccccc3O)c2N1 | inactive
34 | COC(=O)C1=C(C(=O)OC)[C@@H]2N(Cc3ccccc3)c3ccccc3[C@@]23C[C@@H](C(=O)OC)N(S(=O)(=O)c2ccc(C(F)(F)F)cc2)C3=N1 | inactive
35 | CCOc1ccc(N2CC(C)Cn3c2nc2c3c(=O)n(Cc3c(F)cccc3Cl)c(=O)n2C)cc1 (stereo unspecified) | inactive
36 | C=C1C=C(C(F)F)n2ncc(C(=O)NCCc3ccccc3OC)c2N1 | inactive
37 | Cc1ccc(NC(=O)C(Cc2ccccc2)NS(=O)(=O)c2ccc3c(c2)oc(=O)n3C)cc1C (stereo unspecified) | inactive
38 | CCOc1ccc(Nc2ncnc3scc(-c4ccc(OC)cc4)c23)cc1 | inactive
39 | COc1cccc(CNCCSc2nnnn2C)c1OCc1ccccc1Cl | 8.42% [at 11.4 µM]
40 | Cc1ccc(Cn2cnc3c(cnn3C(C)(C)C)c2=O)c(F)c1 | inactive
41 | COc1cc(C(=O)Nc2ccc(OCc3cc(=O)n4ccc(C)cc4n3)cc2)cc(OC)c1OC | inactive
42 | CC1CCCN(c2nc3c(S(=O)(=O)c4ccc(C(C)C)cc4)nnn3c3ccsc23)C1 (stereo unspecified) | inactive
43 | Cc1[nH]c2ccccc2c1C(=O)C(=O)N(C)c1ccccc1 | inactive
44 | CN(CC(=O)Nc1ccccc1F)S(=O)(=O)c1ccc2c(c1)c(=O)n(C)c(=O)n2C | inactive

Row | Structure (SMILES) | activity change, negative = substrate turnover
45 | COc1ccccc1CNC(=O)C(=O)NCC(c1ccco1)S(=O)(=O)c1ccc(F)cc1 (stereo unspecified) | inactive
46 | CCOc1ccccc1CNC(=O)C1CCCN(S(=O)(=O)c2ccc3c(ccn3C)c2)C1 (stereo unspecified) | inactive
47 | CN(Cc1ccccc1)c1ccc(/C=C/c2ccnc3ccccc23)cc1 | inactive
48 | Oc1ccccc1-c1nc(/C=C/c2ccc(F)cc2)no1 | inactive
49 | CC(C)Cn1c(-c2ccc(S(=O)(=O)N3CCOCC3)cc2)csc1=Nc1cc(Cl)ccc1Cl | inactive
50 | COc1cc(OC)c(OC)cc1/C=C1\C=Cc2ccccc21 | 6.44% [at 0.0914 µM]
51 | Cc1cccc(C(=O)N2CCc3cc(CNC(=O)Cc4ccc(F)cc4)ccc32)c1 | inactive
52 | Cc1nnc(SCC(=O)NCc2ccccc2Cl)c2nn(-c3ccccc3)c(C)c12 | inactive
53 | Brc1cccc[n+]1Cc1cccc(C[n+]2ccccc2Br)c1 | inactive
54 | COc1cc2[nH]c(=O)n(Cc3ccc(C(=O)NCc4ccc(C)cc4)cc3)c(=O)c2cc1OC | 3.98% [at 2.29 µM]
55 | CN(C)c1ccc(/C=N\Nc2ccc([N+](=O)[O-])cc2[N+](=O)[O-])cc1Cl | inactive
56 | COc1cc2nc(Cl)nc(NC3CC3)c2cc1OC | inactive
57 | Cc1nnc(C)n1-c1ccc(C(=O)Nc2cccc(Br)c2)cc1 | inactive
58 | Cc1ccc(C=O)cc1Cl | inactive
59 | Cc1ccc(-c2nnc3ccc(SCC(N)=O)nn23)cc1 | inactive
60 | CN(C)c1ccc(C=Nc2ccc(/C=C/c3ccnc4ccccc34)cc2)cc1 | inactive
61 | Cc1nnc(NCc2ccccc2)c2c1nnn2Cc1ccc(F)cc1 | inactive
62 | CN(C)c1ccc(/C=C/c2sc3ccccc3[n+]2CCCCBr)cc1 | inactive
63 | CC(C)(C(=O)NO)c1ccccc1 | inactive
64 | O=C1O/C(=C\c2ccc(O)cc2)C(O)=C1c1ccc(O)cc1 | inactive
65 | NC1CCN(O)C1=O (stereo unspecified) | inactive
66 | C=COC(=O)N1CCN(/[N+]([O-])=N/Oc2ccc([N+](=O)[O-])cc2[N+](=O)[O-])CC1 | 10.5% [at 0.457 µM]
